Measured values reported in PubChem BioAssay AID492956 (The Scripps Research Institute Molecular Screening Center, 2010).
Out of some 340,000 compounds screened, about 3,300 (0.97%) were called active. The full list was thinned out, with actives kept by preference. Unmarked numbers belong to inactive results.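 The calls were made as follows: active = inhibition above the mean over all tested compounds plus 3 SD (cut at about 30% in these data); inactive = the rest.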 Non-standard residues stand in square brackets, D forms with d. Residues, ends and D or L forms follow the SMILES beside them. ξ: configuration not given here. *: point of attachment. Cbz = O=C(OCc1ccccc1)*; ξL = CC(C)CC(N)C(=O)O; ξP = O=C(O)C1CCCN1

Target: Platelet-activating factor acetylhydrolase 2, cytoplasmic (Homo sapiens) (UniProt Q99487)
Assay: PAFAH2 enzyme inhibitors, primary screen, biochemical, fluorescence polarization, human (AID 492956);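 also: inhibitors block probe labeling of enzyme so polarization drops; 0% = enzyme with DMSO and 100% = wells lacking PAFAH2 protein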
Conditions: recombinant PAFAH2, FP-rhodamine activity probe, at 3.39 µM, hits give high values

| Compound | inhibition |
| --- | --- |
| Cn1c(NC(=O)c2ccco2)c(-c2ccccc2Cl)c(=O)c2ccccc21 | -1.9% |
| COc1cc(NC(=O)COC(=O)c2ccc([N+](=O)[O-])s2)cc(OC)c1OC | 36.9% (active) |
| Cc1ccc(S(=O)(=O)N(C)C)cc1NC(=O)/C=C/c1cccs1 | 5.59% |
| CCOC(=O)NC(=O)/C(C#N)=C\c1ccccc1 | -7.65% |
| N[C@@H](Cc1ccccc1)C(=O)N1CCC(C(=O)NCC(=O)Nc2ccc(F)cc2)CC1 | -5.9% |
| O/N=C(\C[n+]1ccccc1)c1ccc(Br)cc1 | -4.24% |
| CC(=O)NC12CC3CC(C1)CC(C(=O)N1CCN(S(=O)(=O)c4cccs4)CC1)(C3)C2 | 17.5% |
| O=C(Cn1nnc2ccccc2c1=O)NCc1ccc(Cl)cc1 | 4.44% |
| CCn1ncc(Br)c1C(=O)Nc1cc(C)ccc1F | 4.13% |
| O=C(Oc1cccc(NC2=NS(=O)(=O)c3ccccc32)c1)c1ccncc1 | -0.09% |
| CCn1c(SCC(=O)N/N=C/c2ccncc2)nc2ccccc21 | 14.4% |
| CC1(C)CC(O)C(CCC(O)c2ccccc2)C(C)(C)N1 (stereo not given) | 4.72% |
| C=CCOc1ccc(/C=C/C(=O)OC(C)C(=O)Nc2ccc(NC(C)=O)cc2)cc1 (stereo not given) | -1.01% |
| CC(=O)Nc1ccc(N2C(=O)CCC2=O)cc1C | -0.05% |
| COc1ccc(C2=NN(c3ccccc3)C(c3cccs3)C2)cc1 (stereo not given) | 6.25% |
| COC(=O)c1ccc(CN2CCC(CO)(Cc3ccc(OC)cc3)CC2)cc1 | -1.13% |
| O=C(O)c1ccc(NN=CC2=C(N3CCOCC3)/C(=C/c3ccccc3)CC2)cc1 | 1.44% |
| CC1(C)C2CC=C(/C=N/NC(=O)C3CC3)C1C2 (stereo not given) | -2.63% |
| O=C(CNCCO)NC12CC3CC(CC(C3)C1)C2 | 0.19% |
| COc1ccc(S(=O)(=O)N2CN(CCc3ccc(OC)c(OC)c3)c3nc4ccccc4nc32)cc1 | 8.38% |
| O=C(NCc1ccccc1Cl)C1CCCO1 (stereo not given) | 6.52% |
| Cc1ccc(NC(=O)COC(=O)C2CC2)cc1S(=O)(=O)N1CCOCC1 | 77.5% (active) |
| COc1ccc(NC(=O)CCCC(=O)c2ccccc2)cc1 | -4.3% |

| Compound | inhibition |
| --- | --- |
| O=C(Nc1ccc(Cl)cc1)C1c2cccc[n+]2CC(=O)N1Cc1ccc2c(c1)OCO2 (stereo not given) | 43.6% (active) |
| Cc1c(C)c2c(OCC(=O)N[C@@H](C(=O)O)c3ccccc3)cc3c(c2oc1=O)CCC(C)(C)O3 | 90.8% (active) |
| COCCCNC(=O)c1c(F)c(F)c(F)c(F)c1F | -4.37% |
| CC(C)CC(NC(=O)C1CCCN1C(=O)[C@@H](C)NC(=O)OCc1ccccc1)C(=O)NCC(N)=O (stereo not given in full) (Cbz-[dA][ξP][ξL]G-NH2) | 3.95% |
| COc1ccc(Cc2n[nH]c(=S)n2NC(=O)Nc2ccc(C)cc2)cc1 | -2.45% |
| COCCNC(=O)/C(C#N)=C/c1cccc(OCc2ccccc2)c1 | 30.2% (active) |
| O=C(COC(=O)c1ccco1)NCc1ccc(Cl)cc1 | 24.3% |
| Cc1cc(C)cc(NC(=O)COC(=O)c2cc(C)oc2C)c1 | 60.9% (active) |
| O=C(Cc1ccc(S(=O)(=O)N2CCOCC2)s1)NCCC(c1ccccc1)c1ccccc1 | 3.55% |
| O=C(COC(=O)C1CC2C=CC1C2)Nc1ccccc1 (stereo not given) | 77.7% (active) |
| O=C(COC(=O)c1ccncc1)Nc1ccc2c(c1)OCO2 | 1.78% |
| C=CCC(NCCCO)c1cccc(OC)c1OC (stereo not given) | 5.85% |
| NC(=O)Nc1ccc(C(=O)OCC(=O)NC2CCCc3ccccc32)cc1 (stereo not given) | 71.5% (active) |
| Cc1cc(C)c(C#N)c(Nc2cccc(Br)c2)n1 | -4.25% |
| Cc1ccc2c(c1)N(CC(=O)NCC1CCCO1)C(=O)CO2 (stereo not given) | 3.2% |
| C/C(=N\OCC(=O)Nc1ccc(Br)cc1)c1cccs1 | -0.72% |
| Cc1sc(NC(=O)c2ccc3ncsc3c2)c(C(N)=O)c1C | 1.28% |
| CCc1ccccc1NC(=O)c1ccc2c(c1)CCN2S(C)(=O)=O | 2.6% |
| CC1(C)CC(=O)c2cnc3nc4ccccc4n3c2C1 | -0.49% |
| Cc1c(Cl)cnc(NC(=O)COC(=O)C2CCCC2)c1Cl | 37.6% (active) |
| O=S(=O)(NC1CC1)c1ccc(Cl)cc1 | 6.44% |
| CCCCNC(=O)OC(C)CNC(=O)OC (stereo not given) | -6.1% |
| O=C(OCCN1C(=O)c2ccccc2C1=O)[C@@H]1CC(O)CN1S(=O)(=O)c1ccccc1[N+](=O)[O-] (stereo not given in full) | 3.85% |

| Compound | inhibition |
| --- | --- |
| C=CCOc1ccc(C(=O)Nc2ccccc2C(=O)N2CCCC2)cc1 | 7.79% |
| O=C(COC(=O)c1ncc(Cl)c(Cl)c1Cl)NCc1ccccc1 | -0.64% |
| Cc1ccc(/C=N/NC(=O)Cn2ccc(C(F)(F)F)n2)o1 | -1.08% |
| C=CCNC(=O)c1sc(SC)cc1-c1ccc(Cl)cc1 | 2.46% |
| CCOc1ccc(CCNC(=O)C2=C(C)C(=O)OC23CCC(C)CC3)cc1OCC (stereo not given) | 5.73% |
| CCc1ccc(C(=O)OCC(=O)NCC(F)(F)F)cc1 | 73.5% (active) |
| CCCCN(C(=O)/C=C/c1ccco1)c1c(N)n(CC(C)C)c(=O)[nH]c1=O | -7.37% |
| COC(=O)c1ccccc1NC(=O)C1(S(=O)(=O)c2ccc(Cl)cc2)CC1 | 4.24% |
| COc1ccc(NS(=O)(=O)c2ccc(C)c(C(=O)NCC(c3cccs3)N3CCOCC3)c2)cc1 (stereo not given) | 7.05% |
| O=c1oc(-c2ccccc2NS(=O)(=O)c2ccc(Cl)cc2)nc2ccccc12 | 82.1% (active) |
| CCC(C)[C@H](NC(=O)N1CCn2c1nc1ccccc12)C(=O)NCc1ccc(OC)cc1 (stereo not given in full) | 5.18% |
| COc1ccc(S(=O)(=O)N2CCCCCC2)cc1NC(=O)Cc1ccc(OC)c(OC)c1 | 14.1% |
| COc1ccc(CNC(=O)[C@@H]2CC=C[C@@H]3CCN(C4CC4)C(=O)[C@@H]32)cc1 | -6.96% |
| Cc1cc(C(=O)OCC(=O)Nc2ccc(F)c(F)c2)c(C)o1 | 81.8% (active) |
| C=CCn1c(=S)[nH]c2nc3c(cc2c1=O)COC(C)(C)C3 | 6.59% |
| CCc1c(SCCC(=O)O)nc2ccccc2c1C | 33% (active) |
| O=[N+]([O-])c1ccc(Oc2ccc(F)cc2Br)c2ccncc12 | -2.87% |
| CCCC(CCC(=O)OC)(C(=O)OCC)c1csc(N)n1 (stereo not given) | 3.59% |
| Cc1cc(C(=O)NCCc2ccc(Cl)cc2)c(C)o1 | 4.91% |
| Cn1cccc1C(=O)OCC(=O)NCCc1ccccc1 | 12.9% |
| COCCNC(=O)CN(Cc1ccco1)C(=O)CCC(=O)Nc1nccs1 | -1% |
| O=C1C(=O)N(CCCO)C(c2ccccc2)/C1=C(\O)c1ccc(Br)cc1 (stereo not given) | 2.68% |
| COCCNC(=O)c1snc2ccc(Cl)cc12 | -2.13% |

| Compound | inhibition |
| --- | --- |
| NC(=O)C1CCN(Cc2nc3c(Br)cc(Br)cc3c(=O)[nH]2)CC1 | -2.66% |
| N/C(=N\OS(=O)(=O)c1cccc([N+](=O)[O-])c1)c1ccncc1 | -0.37% |
| Cc1ccc(S(=O)(=O)N(C)C)cc1NC(=O)COC(=O)c1c(C)noc1C | -9.47% |
| COc1ccc(-n2c(C)nn(CC3CC3)c2=O)cc1 | 0.47% |
| COc1cc(C(=O)NN(CCC#N)C2=NS(=O)(=O)c3ccccc32)cc(OC)c1OC | 4.52% |
| O=C(COc1ccccc1O)NC1CCCC1 | 1.1% |
| O=C(COc1ccccc1)Nc1ccc(F)cc1 | -4.21% |
| COc1cccc(NC(=O)COC(=O)/C=C/c2ccco2)c1 | 71.4% (active) |
| COc1cc(/C=C/C(=O)OCC(=O)c2ccccc2)cc(OC)c1OC | 18% |
| CCCCn1c(N)c(N(Cc2ccccc2OC)C(=O)COc2cc(C)ccc2Cl)c(=O)[nH]c1=O | -1.09% |
| CCn1ccnc1CNC(=O)CC1C(=O)NCCN1CCCc1ccccc1 (stereo not given) | -0.69% |
| CSc1nc(-c2ccco2)nn1C(=O)c1ccccc1Cl | 0.54% |
| O=C(COC(=O)c1cccc(Cl)c1)Nc1ccc2[nH]c(=O)[nH]c2c1 | -4.35% |
| CC1CCCCC1NC(=O)CO/N=C/c1ccc(OC(F)F)cc1 (stereo not given) | 5.23% |
| COc1ccc(CCNC(=O)CN(C)S(=O)(=O)c2ccc3nc(C)sc3c2)cc1OC | -0.36% |
| Cc1ccc(-n2ncc3c(=O)n(-c4ccc(C)c(C)c4)c(-c4ccco4)nc32)cc1 | -1.39% |
| CN(C)S(=O)(=O)c1cccc(NC(=O)COc2ccc3ccccc3c2)c1 | -8.6% |
| CC(=O)Nc1cccc(C(=O)OCC(=O)Nc2nnc(-c3ccccc3)o2)c1 | 4.32% |
| COCc1c(C(=O)OCC(=O)Nc2ccc(OC(F)F)cc2)oc2ccccc12 | 30.5% (active) |
| CCOc1ccc(/C=N/OCC(=O)NCc2cccs2)cc1 | 4.81% |
| NC(=O)COC(=O)c1cc(S(=O)(=O)N2CCN(c3ccccc3)CC2)ccc1Cl | 5.41% |
